PubChem BioAssay AID1259240 (Keith Lab, Institute of Cancer Science, University of …, 2017)
Unmarked numbers belong to inactive results. Activity calls are given as the source filed them. Rule as the data show it: active = fold change mostly below about -2 (no sharp cut-off); inactive = mostly above about -1.8.

Experiment: modulation of TERT promoter-driven luciferase – cell-based, luciferase reporter, human, primary screen (AID 1259240)
Settings: A2780 TERT promoter luciferase reporter, 16 h; at 20 µM, fold versus average of vehicle-only wells

CN(CC(=O)NCc1ccco1)S(=O)(=O)c1ccc2c(c1)c(=O)n(C)c(=O)n2C
fold change: -1.15

COc1cc(NC(=O)C2CCCN(S(=O)(=O)c3ccc4c(c3)oc(=O)n4C)C2)cc(OC)c1 (configuration not stated)
fold change: 1.09

CCOc1ccc(C2CC(=O)Nc3cc4c(cc32)OCO4)cc1Cl (configuration not stated)
fold change: -1.12

CCCCCNC(=O)c1ccc(NC2=NC3CS(=O)(=O)CC3S2)cc1 (configuration not stated)
fold change: 1.22

CC(C)OCCCNc1nc(-c2ccccc2)nc2ccccc12
fold change: -1.24

COc1ccccc1/C=C/C=c1\sc2nc(-c3ccco3)nn2c1=O
fold change: 1.41

COc1ccc(-c2nc3s/c(=C\c4cc(OC)c(OC)c(OC)c4)c(=O)n3n2)cc1OC
fold change: 1.65

CCOC(=O)C1CCCN(c2c(NCCCN3CCN(C)CC3)c(=O)c2=O)C1 (configuration not stated)
fold change: -1.03

Cc1nc(SCC(=O)Nc2cc(C)on2)c2c(=O)n(C)c(=O)n(C)c2n1
fold change: -1.1

COc1ccc2c(NCC3=CC=CC3)cc(C)nc2c1
fold change: -1.73

c1cc2nncn2nc1NCCCN1CCOCC1
fold change: -1.08

CCN1C(=O)/C(=c2\sc3nc(-c4cccc(C)c4)nn3c2=O)c2cc(Br)ccc21
fold change: -1.02

CCCN(CCC)c1c(NC2CCN(C(=O)OCC)CC2)c(=O)c1=O
fold change: -1.25

O=c1nc2s/c(=C\c3ccco3)c(=O)n2nc1Cc1ccc(Cl)cc1
fold change: -1.46

CC(C)Oc1ccc(-c2cc(C(F)(F)F)n3ncc(C#N)c3n2)cc1
fold change: -2.17 (active)

CC(C)C(C(=O)O)N1C(=O)/C(=C/c2cccs2)SC1=S (configuration not stated)
fold change: -3.32 (active)

COc1ccc(-c2n[nH]c3c2C(c2ccc(Cl)cc2)NC3=O)cc1 (configuration not stated)
fold change: -3 (active)

COC(=O)C1Cc2cc(OC)c(OC)cc2C(Cc2ccc(OC)c(OC)c2)=N1 (configuration not stated)
fold change: -1.78

Cc1nn2c3cc(N4CCOCC4)ccc3nc2c2ccccc12
fold change: -2.16 (active)

CC1=CSC2=NC(=O)/C(=C\c3coc4ccccc4c3=O)C(=N)N12
fold change: -1.1

Cn1c(=O)oc2cc(S(=O)(=O)N3CCC(C(=O)NCC4COc5ccccc5O4)CC3)ccc21 (configuration not stated)
fold change: -1.13

CCOC(=O)N1CCC(Nc2ccc3nncn3n2)CC1
fold change: -1.14

CCOC(=O)Cc1csc(NC(=O)Nc2cccs2)n1
fold change: 1.33

CCCc1cc(C(=O)Nc2c(C)n(C)n(-c3ccccc3)c2=O)no1
fold change: -1.12

Cc1ccc(-n2c(C)c3c(C)nn4cc(C)cc4c3c2C)cc1
fold change: -2.26 (active)

CC(=O)C(Sc1nc(C)nc2c1c(=O)n(C)c(=O)n2C)C(C)=O
fold change: 1.87

CCCCN(C)C(=O)Cn1c(=O)oc2cc(S(=O)(=O)N3CC(C)CC(C)C3)ccc21 (configuration not stated)
fold change: 1.08

COc1ccc(C(=O)CSc2nnc(Cc3cc(=O)[nH]c(=O)[nH]3)n2-c2ccc(Cl)cc2)cc1
fold change: -1.34

Cc1ccc2ccc(C(Nc3ccccn3)c3ccncc3)c(O)c2n1 (configuration not stated)
fold change: -1.62

Cc1cc(C)cc(CC(CC(=O)Nc2nccs2)C(=O)Nc2nccs2)c1 (configuration not stated)
fold change: 1.18

C=CCOc1ccc(/C(O)=C2/C(=O)C(=O)N(CC3CCCO3)C23C(=O)N(C)c2ccccc23)cc1 (configuration not stated)
fold change: -1.41

COC(=O)c1nc2n(n1)C(c1cccc(Br)c1)C1=C(CCCC1=O)N2 (configuration not stated)
outcome: inactive

COc1cc2[nH]c(=O)n(CC3CCCO3)c(=O)c2cc1OC (configuration not stated)
fold change: 1.01

CC1(C)CC2CC(C)(CN2C(=O)CSc2nc(-c3ccco3)cc(C(F)(F)F)n2)C1 (configuration not stated)
fold change: -1.47

Cc1cc(C)c(C#N)c(SCC(=O)Nc2nc(-c3ccccc3)ns2)n1
fold change: -1.27

CCCn1c(NCc2cccs2)nc2ccccc21
fold change: 1.22

O=C(NC1CCCCC1)c1cccc(NC2=NC3CS(=O)(=O)CC3S2)c1 (configuration not stated)
fold change: -1.15

CCC(C)NC(=O)Cn1ncc2c3ccccc3n(C)c2c1=O (configuration not stated)
fold change: -1.04

CCOC(=O)Cn1c(=O)oc2cc(S(=O)(=O)Nc3ccc(F)cc3)ccc21
fold change: -1.03

Cc1ccc(NC(=O)Nc2ccc3c(c2)N(C)C(=O)CS3)c(C)c1
fold change: -1.06

Cn1c(=O)c2cc(S(=O)(=O)NCCC(=O)NC3CCCCCC3)ccc2n(C)c1=O
fold change: 1.3

CN(Cc1ccco1)C(=O)c1ccc(CNc2c(N3CCCCC3)c(=O)c2=O)cc1
fold change: -1.11
